HT1080 IDH1KD tx: kills HT-1080 cells with IDH1 knockdown; HT-1080 IDH1 knockdown viability, ATP luminescence, 48 h; Potency, µM (doses to about 46.1 µM), for the others: top-dose activity, negative = toxicity, hits mostly cytotoxic; hit rate 2% among 360,000; AID 686971;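 note: potency is the fitted concentration of half-maximal effect; 0% = DMSO wells and -100% = cell-free medium wells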
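Viability of IDH1-knockdown HT-1080 fibrosarcoma cells was assessed by CellTiter-Glo after 48 h at 37 °C with titrated compound; concentration-effect curves were classified by fit quality and response size.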
TDP1 cell CPT: growth inhibition of DT40 Tdp1-/-;hTDP1 cells with camptothecin (screen for TDP1 inhibitors); chicken DT40 Tdp1-/-;hTDP1 cells + 20 nM CPT, ATP luminescence, 48 h; Potency, µM (titrated, usually from 46.2 µM), for the others: top-dose activity change, negative = growth inhibition, most hits filed as inhibitors; hit rate 12% among 420,000; note: potency is the fitted concentration of half-maximal effect; nearly all actives have a fitted effect of over 55% in size
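Chicken DT40 Tdp1-/- cells complemented with human TDP1, 400 cells/well, exposed to compounds plus 20 nM camptothecin for at least 48 h at 37 C; viability read as ATP content by CellTiter-Glo luminescence.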
DT40 TDP1 no CPT: qHTS for Inhibitors of human tyrosyl-DNA phosphodiesterase 1 (TDP1): qHTS in cells in absence of CPT | DT40 Tdp1-/- hTDP1 cells, no CPT, ATP luminescence, 48 h | Potency, µM (doses to about 46.2 µM), inactives show at the top dose activity change, negative = growth inhibition, usual class: inhibitors | hit rate 15% among 420,000 | AID 686978, 2013; note: potency is the fitted concentration of half-maximal effect; nearly all actives have a fitted effect of over 55% in size
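DT40 Tdp1-/-;hTDP1 cells, no CPT (DMSO vehicle only), 400 cells/well; compounds pin-transferred; ≥48 hr, 37 °C; CellTiter-Glo 30 min RT dark, luminescence read.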
HT1080NT lethal: kills 2HG-producing HT-1080-NT fibrosarcoma cells; HT-1080-NT fibrosarcoma viability, CellTiter-Glo ATP luminescence, 48 h; hit rate 1.6% among 360,000; Potency, µM (series often up to 46.1 µM), for inactives: at the highest dose activity, negative = less viability, usual class: cytotoxic;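 note: NT is the 2HG producing partner of a matched IDH1 knockdown line; potency is the fitted concentration of half-maximal effect; 0% = DMSO-treated cells and -100% = media-only wells without cells; nearly all actives have a fitted effect of over 55% in size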
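Read-out is CellTiter-Glo luminescence after 10 minutes at room temperature, following 48 hours' compound treatment of HT-1080-NT cells (750 cells/well, RPMI, 5% FBS, 37 degrees C).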
IL-1B inflam inh: inflammasome signaling inhibition, IL-1 beta readout; hit rate 4.7% among 360,000; AID 743279; activity change, % at 57.5 µM; THP-1 LPS/ATP IL-1B secretion, AlphaLISA, 16 h; stronger effect = lower value; in the data active = activity change below about -50%; inconclusive = mostly about -30% to -49%
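Secreted IL-1B measured by AlphaLISA bead assay after 16 h compound exposure of THP-1 cells; compounds (final up to 57.5 uM) added 1 h before LPS (250 ng/mL) and ATP (1.25 mM) stimulation; lower signal means less secretion.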
* hit, by the source's call. The list is not random: actives were taken first. Their share in the collection is about 19%. Unless noted, calls come from the whole dose curve; as a rule, active = well fitted curve in the direction sought with a large enough effect; inconclusive = small, poorly fitted or top-dose-only effect, or another doubt; inactive = no such curve, though single readings can be large; an effect the other way counts as inactive or inconclusive. Unless noted, % is set by controls: 0 for no effect and ±100 for the full control effect.

Cn1c(Cn2c(=O)sc3ccccc32)nnc1SCC(=O)NC1CCCC1 was read as HT1080 IDH1KD tx 1%, TDP1 cell CPT 16µM*, DT40 TDP1 no CPT -9%, HT1080NT lethal 16% and IL-1B inflam inh -15.
Screening COc1ccc(C(=O)NC(c2ccc(OC)c(OC)c2)c2cc(Cl)c3cccnc3c2O)cc1 (centres undefined) returned TDP1 cell CPT 5µM* and DT40 TDP1 no CPT 5.6µM*.
For O=C(NCc1cccc(Cl)c1)c1ccc(CS(=O)Cc2ccccc2Cl)o1 (centres undefined) the results were HT1080 IDH1KD tx -25%, TDP1 cell CPT inconclusive, DT40 TDP1 no CPT inconclusive, HT1080NT lethal -3% and IL-1B inflam inh inconclusive.
For O=C(c1ccco1)N1CCN(C(c2ccc(Cl)cc2)c2nnnn2Cc2ccccc2)CC1 (centres undefined) the results were HT1080 IDH1KD tx -17%, TDP1 cell CPT -22%, DT40 TDP1 no CPT -24%, HT1080NT lethal -22% and IL-1B inflam inh -51*.
Screening Cc1sc2nc(NCCO)[nH]c(=O)c2c1C returned HT1080 IDH1KD tx -2%, TDP1 cell CPT inconclusive, DT40 TDP1 no CPT -6%, HT1080NT lethal -6% and IL-1B inflam inh 30.
For CCOc1ccc(-n2cc(-c3ccccc3)c3c(=S)nc[nH]c32)cc1 the results were HT1080 IDH1KD tx 0%, TDP1 cell CPT 15µM*, DT40 TDP1 no CPT inconclusive, HT1080NT lethal inconclusive and IL-1B inflam inh 9.
Screening CC1(C)OC2CC3C4CC(F)C5=CC(=O)CC[C@@]5(C)C4C(O)C[C@@]3(C)[C@]2(C(=O)CO)O1 (some centres undefined) returned TDP1 cell CPT -18% and DT40 TDP1 no CPT -23%.
Cc1cccc(S(=O)(=O)Nc2nc3ccccc3nc2OC(C)C)c1 was read as HT1080 IDH1KD tx 3%, TDP1 cell CPT 4%, DT40 TDP1 no CPT 0%, HT1080NT lethal 5% and IL-1B inflam inh 12.
Screening COc1ccc(-c2cc(=O)oc3c4c(ccc23)OCN(Cc2ccccc2)C4)cc1 returned TDP1 cell CPT 18µM* and DT40 TDP1 no CPT inconclusive.
`O=c1oc2c(CN3CCOCC3)c(O)ccc2c2c1CCC2` gave HT1080 IDH1KD tx -5%, TDP1 cell CPT -2%, DT40 TDP1 no CPT -3%, HT1080NT lethal -3% and IL-1B inflam inh 1.
`Cc1sc2ncnc(N3CCC(C(=O)Nc4cc(Cl)ccc4Cl)CC3)c2c1C` gave HT1080 IDH1KD tx -22%, TDP1 cell CPT inconclusive, DT40 TDP1 no CPT inconclusive, HT1080NT lethal -15% and IL-1B inflam inh -1.
For CCc1c(C)nc2ncnn2c1N1CCC(C(=O)N2CCN(c3ccc(F)cc3)CC2)CC1 the results were HT1080 IDH1KD tx 11%, TDP1 cell CPT 16µM*, DT40 TDP1 no CPT 15µM*, HT1080NT lethal -2% and IL-1B inflam inh -13.
For COc1ccccc1C(=O)Nc1ccc(N2CCN(C(C)=O)CC2)cc1 the results were HT1080 IDH1KD tx -1%, TDP1 cell CPT 3%, DT40 TDP1 no CPT -7%, HT1080NT lethal -1% and IL-1B inflam inh -56*.
`CCN(C1CCCCC1)S(=O)(=O)CCNC(=O)c1ccc(OC)cc1` gave HT1080 IDH1KD tx 7%, TDP1 cell CPT inconclusive, DT40 TDP1 no CPT inconclusive, HT1080NT lethal 9% and IL-1B inflam inh -6.
